Hit rate of the full screen: of about 5,500 compounds, about 2,000 (36%) were called active. Roughly 18% stayed inconclusive and do not appear here. No stated cut-off is given here; in the data, active means normalized growth mostly below about 0.91 (no sharp cut-off); inconclusive means no clear call, values can overlap the other calls; inactive means mostly above about 0.92. The list shows a part of the results.
Experiment: chemical genetic growth profiling, strain panel (AID 1159580);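 further: tested at 20 µM; growth read once vehicle control cultures reached saturation at 30 °C; 1 = growth at the plate median or of vehicle wells; lower values mean less growth of the strain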
Settings: growth OD

Measured: normalized growth

CCCCOc1ccc(CC(=O)NO)cc1
inactive: S. cerevisiae deletion strains, locus YJR043C, strain POL32, active compounds read low 0.968 | S. cerevisiae deletion strains, locus YJR066W, strain TOR1, active compounds read low 0.976 | S. cerevisiae deletion strains, locus YJR075W, strain HOC1, active compounds read low 0.977 | S. cerevisiae deletion strains, locus YKL009W, strain mrt4, active compounds read low 1.01 | S. cerevisiae deletion strains, locus YKL068W, active compounds read low 0.999 | S. cerevisiae deletion strains, locus YKL085W, strain MDH1 (second series), active compounds read low 0.998 | S. cerevisiae deletion strains, locus YKL085W, strain MDH1, active compounds read low 0.998 | S. cerevisiae deletion strains, locus YKL160W, strain elf1, active compounds read low 0.984 | S. cerevisiae deletion strains, locus YKL190W, strain CNB1, active compounds read low 0.994 | S. cerevisiae deletion strains, locus YKR026C, strain gcn3, active compounds read low 0.991 | S. cerevisiae deletion strains, locus YKR091W, strain srl3, active compounds read low 0.996 | S. cerevisiae deletion strains, locus YLL001W, strain dnm1, active compounds read low 0.986 | S. cerevisiae deletion strains, locus YLL026W, active compounds read low 0.981 | S. cerevisiae deletion strains, locus YLL041C, strain sdh2, active compounds read low 0.985 | S. cerevisiae deletion strains, locus YLR027C, strain aat2, active compounds read low 0.97 | S. cerevisiae deletion strains, locus YLR039C, strain RIC1, active compounds read low 0.731 | S. cerevisiae deletion strains, locus YLR058C, strain SHM2, active compounds read low 1 | S. cerevisiae deletion strains, locus YLR102C, strain apc9, active compounds read low 1.01 | S. cerevisiae deletion strains, locus YLR113W, strain HOG1, active compounds read low 0.963 | S. cerevisiae deletion strains, locus YLR221C, strain rsa3, active compounds read low 0.963 | S. cerevisiae deletion strains, locus YLR258W, strain gsy2, active compounds read low 0.984 | S. cerevisiae deletion strains, locus YLR262C, strain YPT6, active compounds read low 0.738 | S. cerevisiae deletion strains, locus YLR268W, strain sec22, active compounds read low 0.983 | S. cerevisiae deletion strains, locus YLR320W, strain mms22, active compounds read low 0.958 | S. cerevisiae deletion strains, locus YLR330W, strain CHS5, active compounds read low 0.988 | S. cerevisiae deletion strains, locus YLR342W, strain FKS1 (second series), active compounds read low 1.01 | S. cerevisiae deletion strains, locus YLR342W, strain FKS1, active compounds read low 1.01 | S. cerevisiae deletion strains, locus YLR357W, strain rsc2, active compounds read low 1 | S. cerevisiae deletion strains, locus YLR370C, strain arc18, active compounds read low 0.989 | S. cerevisiae deletion strains, locus YLR371W, strain rom2, active compounds read low 0.999 | S. cerevisiae deletion strains, locus YLR384C, strain iki3, active compounds read low 0.991 | S. cerevisiae deletion strains, locus YLR418C, strain cdc73, active compounds read low 0.921 | S. cerevisiae deletion strains, locus YML016C, strain PPZ1, active compounds read low 1 | S. cerevisiae deletion strains, locus YML032C, strain rad52, active compounds read low 0.997 | S. cerevisiae deletion strains, locus YML120C, strain ndi1, active compounds read low 0.991 | S. cerevisiae deletion strains, locus YML124C, strain tub3, active compounds read low 1 | S. cerevisiae deletion strains, locus YMR058W, strain fet3, active compounds read low 0.969 | S. cerevisiae deletion strains, locus YMR078C, strain ctf18, active compounds read low 1 | S. cerevisiae deletion strains, locus YMR125W, strain sto1, active compounds read low 0.997 | S. cerevisiae deletion strains, locus YMR129W, active compounds read low 0.996 | S. cerevisiae deletion strains, locus YMR205C, strain PFK2, active compounds read low 0.984 | S. cerevisiae deletion strains, locus YMR223W, strain ubp8, active compounds read low 1 | S. cerevisiae deletion strains, locus YMR231W, strain pep5, active compounds read low 1 | S. cerevisiae deletion strains, locus YMR307W, strain GAS1, active compounds read low 0.998 | S. cerevisiae deletion strains, locus YNL067W, strain RPL9B, active compounds read low 0.976 | S. cerevisiae deletion strains, locus YNL071W, strain lat1, active compounds read low 0.992 | S. cerevisiae deletion strains, locus YNL183C, strain NPR1, active compounds read low 0.97 | S. cerevisiae deletion strains, locus YNL209W, strain ssb2, active compounds read low 1.01 | S. cerevisiae deletion strains, locus YNL233W, strain BNI4, active compounds read low 0.966 | S. cerevisiae deletion strains, locus YNL248C, strain rpa49, active compounds read low 0.968 | S. cerevisiae deletion strains, locus YNL250W, strain rad50, active compounds read low 1 | S. cerevisiae deletion strains, locus YNL271C, strain bni1, active compounds read low 1.01 | S. cerevisiae deletion strains, locus YNL298W, strain CLA4, active compounds read low 1.01 | S. cerevisiae deletion strains, locus YNL307C, strain MCK1, active compounds read low 0.999 | S. cerevisiae deletion strains, locus YNL322C, strain KRE1 (second series), active compounds read low 0.997 | S. cerevisiae deletion strains, locus YNR049C, strain mso1, active compounds read low 0.995 | S. cerevisiae deletion strains, locus YNR052C, strain pop2, active compounds read low 1.01 | S. cerevisiae deletion strains, locus YOL006C, strain TOP1, active compounds read low 0.887 | S. cerevisiae deletion strains, locus YOL012C, strain htz1 1.47 | S. cerevisiae deletion strains, locus YOL147C, strain pex11, active compounds read low 1 | S. cerevisiae deletion strains, locus YOR001W, strain rrp6, active compounds read low 1.01 | S. cerevisiae deletion strains, locus YOR061W, strain CKA2, active compounds read low 0.985 | S. cerevisiae deletion strains, locus YOR069W, strain VPS5, active compounds read low 0.997 | S. cerevisiae deletion strains, locus YOR070C, strain gyp1, active compounds read low 0.999 | S. cerevisiae deletion strains, locus YOR080W, strain dia2, active compounds read low 0.995 | S. cerevisiae deletion strains, locus YOR083W, strain WHI5, active compounds read low 0.982 | S. cerevisiae deletion strains, locus YOR106W, strain vam3, active compounds read low 0.971 | S. cerevisiae deletion strains, locus YOR136W, strain idh2, active compounds read low 1.01 | S. cerevisiae deletion strains, locus YOR144C, strain elg1, active compounds read low 1 | S. cerevisiae deletion strains, locus YOR184W, strain ser1, active compounds read low 0.999 | S. cerevisiae deletion strains, locus YOR231W, strain MKK1, active compounds read low 1 | S. cerevisiae deletion strains, locus YOR265W, strain rbl2, active compounds read low 0.997 | S. cerevisiae deletion strains, locus YOR270C, strain vph1, active compounds read low 0.989 | S. cerevisiae deletion strains, locus YOR290C, strain snf2, active compounds read low 0.989 | S. cerevisiae deletion strains, locus YOR316C, strain cot1, active compounds read low 1.01 | S. cerevisiae deletion strains, locus YPL051W, strain arl3, active compounds read low 0.961 | S. cerevisiae deletion strains, locus YPL078C, strain atp4, active compounds read low 1 | S. cerevisiae deletion strains, locus YPL106C, strain sse1, active compounds read low 1.08 | S. cerevisiae deletion strains, locus YPL240C, strain hsp82, active compounds read low 1 | S. cerevisiae deletion strains, locus YPL241C, strain CIN2, active compounds read low 0.994 | S. cerevisiae deletion strains, locus YPL256C, strain CLN2, active compounds read low 1.02 | S. cerevisiae deletion strains, locus YPR119W, strain clb2, active compounds read low 1.01 | S. cerevisiae deletion strains, locus YPR141C, strain kar3, active compounds read low 1 | S. cerevisiae deletion strains, locus YPR163C, strain tif3, active compounds read low 1.01 | S. cerevisiae deletion strains, locus YPR167C, strain met16, active compounds read low 1.01 | S. cerevisiae deletion strains, strain wtn01, active compounds read low 0.988 | S. cerevisiae strains, strain wild type, active compounds read low 0.992
active: S. cerevisiae deletion strains, locus YKR001C, strain vps1, active compounds read low 0.831 | S. cerevisiae deletion strains, locus YLR262C, strain YPT6 (second series), active compounds read low 0.847
